Screens (PubChem BioAssay)
Sampled rows, rich in hits. Any-hit rate of the full collection: about 0.51%.
Tat export inh = E. coli Tat transport inhibition | E. coli MC4100 TorA-mCherry Tat export, fluorescence | inhibition, % at 10 µM | 0.036% of 340,000 active | AID 488895;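 active = mean replicate inhibition at least 50% and at least half of replicates individually reaching 50%; inconclusive = only one of the two criteria met; inactive = neither criterion met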;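 also: exported cargo escapes ClpAP degradation while cytoplasmic cargo is degraded and loses fluorescence; 0% = median of neutral control wells and 100% = median of NaSCN control wells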
E coli growth-1 = E. coli growth inhibition | Escherichia coli growth, OD600, 23 h; hits give low values | 0.21% of 330,000 active | AID 1053175 | OD600 absorbance (concentration not given with the values);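 active = OD600 absorbance below the run mean of sample wells minus 3.6 SD, in any replicate, cut at about 0.56 in these data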
phage Ecoli inh = E. coli growth loss with phage present; 0.26% of 360,000 active; AID 651602; growth absorbance; inhibition, % at 11.9 µM; in the data active = inhibition above about 11%
E coli growth-2 = bacterial growth inhibition, counter-screen for AddAB inhibitors | E. coli V3065 growth, OD600 absorbance, 18 h | inhibition, % at 11.9 µM | 0.27% of 330,000 active | AID 449728;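 active = inhibition above the campaign's mean inhibition across all tested compounds plus 3 SD, cut at about 9.9% in these data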;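 also: uninfected addAB+ strain grown without phage in ampicillin broth; 0% = DMSO wells and 100% = ciprofloxacin 0.95 µg/ml wells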
AddAB inh = less growth of phage-infected E. coli with AddAB | E. coli expressing H. pylori AddAB, absorbance growth | inhibition, % at 11.9 µM | 0.29% of 330,000 active | AID 435030; in the data active = inhibition above about 12%;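 also: 0% = vehicle wells of infected cells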
An asterisk follows results filed as active; u = inconclusive; x = no result shown.

SMILES	Tat export inh	E coli growth-1	phage Ecoli inh	E coli growth-2	AddAB inh
NC(=S)n1[nH]c(-c2ccc([N+](=O)[O-])cc2)c(N=Nc2ccc(O)cc2)c1=O	-8	0.7	5	17*	11
COc1ccc(/C=N/Nc2ncnc(Cl)c2N)cc1OC	-1	x	3	0	1
Fc1ccc2[nH]c3c(NCc4ccccc4)ncnc3c2c1	-2	0.45*	9	7	5
COc1ccccc1NC(=O)CSc1ccc(-c2ccccn2)nn1	1	0.7	12*	9	11
Cc1cccc(N2C(=O)CS/C2=N\NC(=O)c2ccc(Br)cc2)c1C	-13	x	11	13*	12
Cc1nc2ccccn2c1C(=O)NN=Cc1ccc([N+](=O)[O-])o1	x	0.52*	x	x	x
CC1CN(C(C)CO)C(=O)c2cc(NC(=O)Nc3ccc(C(F)(F)F)cc3)ccc2OC1CN(C)S(=O)(=O)c1cccs1 (stereo not given)	x	0.72	x	x	x
Cc1cccc(N2C(=O)Cc3ccccc3C2=O)c1	-6	0.53*	0	0	0
CCCCCCCCCCCCCCCC[n+]1ccc(/C=N/O)cc1	-12	x	3	0	0
COC(=O)c1cc(NC(=O)Nc2cccc(Cl)c2)ccc1Cl	-16	0.52	12*	7	7
C#CCNC(=O)C1=CC(c2ccccc2)C(CCCO)C(OCC)O1 (stereo not given)	x	0.63	x	x	x
NCCC(=O)NCCc1cnc[nH]1	-7	0.68	2	1	-1
O=[N+]([O-])c1ccc(C=Nc2cccc3ccccc23)s1	4	0.51*	x	-1	-1
CCn1cc(C(=O)NNC(=O)c2ccc(Cl)cc2)c(=O)c2ccc(C)nc21	0	0.38*	x	1	2
CCCCCOc1ccc(Br)cc1CSC(=N)N	-8	0.48*	7	x	x
COc1cc(NS(=O)(=O)c2ccc(N)cc2)ncn1	x	x	x	16*	21*
Cc1cc(C)n(CC(=O)NC2C(=O)N3C(C(=O)O)=C(CSc4nnc(C)s4)CSC23)n1 (stereo not given)	22	0.19*	5	1	2
COc1cccc(C=NNc2ncnc(Cl)c2N)c1O	x	0.17*	x	x	x
CC(=O)c1cc(Cl)ccc1OCC(=O)NC1CCCC1	2	0.68	5	x	x
CCOC1OC(C(=O)N2CCN(C)CC2)=CC(c2ccc3c(c2)OCO3)C1CCCO (stereo not given)	x	0.66	x	x	x
CC(=NNC(=S)N1CCCCC1)c1ccccn1	x	x	4	x	x
Cc1ccc(CC(NC(=O)c2ccccc2)C(=O)NC(Cc2ccccc2)C(=O)O)cc1 (stereo not given)	-10	0.71	2	0	3
Cc1ccc(C(=O)N2C3CN(C)C(=O)[C@@]2(Cc2ccccc2)C2C(=O)N(Cc4ccccc4)C(=O)C32)cc1 (stereo not given in full)	x	0.67	x	x	x
Fc1cccc(C2NN=C(c3ccccc3)S2)c1 (stereo not given)	-3	0.73	1	2	1
COc1ccc(C2CC(=O)C=C(c3ccc4ncccc4c3)C2)cc1 (stereo not given)	x	0.63	x	x	x
SMILES	Tat export inh	E coli growth-1	phage Ecoli inh	E coli growth-2	AddAB inh
O=[N+]([O-])c1ccc(N/N=C/c2cccc(O)c2O)c(S(=O)(=O)N2CCOCC2)c1	-7	x	1	0	2
CCN(CC)c1ccc(N=Cc2ccc([N+](=O)[O-])o2)cc1	-1	0.15*	5	5	12
COc1ccc(NC(=O)Nc2ccc3c(c2)C(=O)N(C(C)CO)CC(C)C(CN(C)C(=O)Nc2c(C)noc2C)O3)cc1 (stereo not given)	x	0.69	x	x	x
Cc1cc(C)nc(SCC(=O)Nc2ccc(N3CCOCC3)cc2)n1	-2	0.68	3	1	5
COc1ccc(C2CC(=O)C=C(c3ccc(-c4ccccc4)cc3)C2)cc1OC (stereo not given)	x	0.63	x	x	x
O=[N+]([O-])c1nn(-c2ccccc2)n(O)c1=NC1CCN(Cc2ccccc2)CC1	4	0.59	5	10*	8
CCCC(=O)NC(Nc1ccc(S(=O)(=O)Nc2cc(C)on2)cc1)(C(=O)OCC)C(F)(F)F (stereo not given)	-6	0.71	4	0	2
O=C(CSc1ccc(-c2ccccn2)nn1)c1ccc(F)cc1	0	0.7	4	11*	8
COc1ccc(-n2cccc2C=C2C(=N)N3N=C(C(C)C)SC3=NC2=O)cc1	x	0.72	x	x	x
Cc1ccc2nc(-c3ccccn3)c(Nc3ccccc3C)n2c1	-28	0.5*	-2	1	1
Cc1nnc(NC(=O)CSc2ccc(-c3ccccn3)nn2)s1	x	0.62	x	9.9*	9
